# Assay results as given in PubChem BioAssay (EPA / NIEHS).
# Several values for one entry are separate records, joined by “and”; a condition that tells them apart may be missing. Equal values may be shown once. A structure can be active in one record and inactive in another. Activity calls are given as the source filed them. Rule for the calls: active = hit-call score of the fitted dose curve at least 0.9, where 1 is the maximum; inactive = score below 0.9.
# Read-out: Matrix Metallopeptidase 9 (MMP9), MMP9 (gene 4318)
# Assay: BSK_BE3C_MMP9: BioMAP Diversity Plus: BE3C Assay for Matrix Metallopeptidase 9 (MMP9) Biomarker Activity (AID 2284283)
# Details: primary human bronchial epithelial cells
# In short: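 Endpoint is the ELISA MMP-9 signal in human primary bronchial epithelial cultures taken 24 h after chemical dosing. DMSO serves as negative control and baseline, with gain-of-signal fitting.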
Compound,outcome,AC50
C=C(C)C(=O)OCC(F)(F)C(F)(F)C(F)(F)F,inactive,
C=CC(F)(F)C(F)(F)C(F)(F)C(F)(F)C(F)(F)C(F)(F)C(F)(F)C(F)(F)C=C,inactive,
C=C(C)C(=O)OCC(F)(F)C(F)(F)C(F)(F)C(F)(F)C(F)(F)C(F)(F)C(F)(F)F,inactive,
Cc1ccc(S(=O)(=O)OCC(F)(F)C(F)(F)C(F)(F)C(F)(F)C(F)(F)C(F)F)cc1,inactive,
FC(F)(F)C(F)(F)CNCC(F)(F)C(F)(F)F,inactive,
FC(F)(F)C(F)(F)C(F)(F)N(C(F)(F)C(F)(F)C(F)(F)F)C(F)(F)C(F)(F)C(F)(F)F,inactive,
OCC(F)(F)C(F)(F)C(F)(F)C(F)(F)C(F)(F)C(F)(F)F,inactive,
CC(C)(C)C(=O)CC(=O)C(F)(F)C(F)(F)C(F)(F)F,inactive,
FC(F)(F)C(F)(F)C(F)(F)C(F)(F)C(F)(F)C(F)(F)C(F)(F)Br,inactive,
CCO[Si](CCC(F)(F)C(F)(F)C(F)(F)C(F)(F)C(F)(F)C(F)(F)F)(OCC)OCC,inactive,
FC(F)(F)C(F)(F)C(F)(F)C(F)(F)CCI,inactive,
FC(F)(F)C(F)(F)C(F)(F)C(F)(F)C(F)(F)C(F)(F)C(F)(F)C(F)(F)F,inactive,
FC(F)(F)C(F)(F)C(F)(F)C(F)(F)C(F)(F)C(F)(F)C(F)(F)C(F)(F)CCS,inactive,
O=C(O)C(F)(F)C(F)(F)C(F)(F)C(F)(F)C(F)(F)C(F)(F)C(F)(F)C(F)(F)C(F)(F)C(F)(F)C(F)(F)C(F)(F)F,inactive,
OCC(F)(F)C(F)(F)C(F)(F)F,inactive,
NC(=O)C(F)(F)C(F)(F)C(F)(F)C(F)(F)F,inactive,
O=C(O)C(F)(F)C(F)(F)C(F)F,inactive,
C=CC(F)(F)C(F)(F)C(F)(F)C(F)(F)C(F)(F)C(F)(F)C(F)(F)C(F)(F)F,inactive,
OCCCC(F)(F)C(F)(F)C(F)(F)F,inactive,
C=CC(=O)OCC(F)(F)C(F)(F)C(F)(F)C(F)(F)COC(=O)C=C,,7.28 µM (active) and 11.8 µM (active)
CCCCC(CC)COP(=O)(O)OCC(CC)CCCC (stereo not drawn),inactive,29.6 µM (active)
O=C(O)C(F)(OC(F)(F)C(F)(OC(F)(F)C(F)(OC(F)(F)C(F)(F)C(F)(F)F)C(F)(F)F)C(F)(F)F)C(F)(F)F (stereo not drawn),inactive,
O=C(O)C(F)(F)C(F)(F)C(F)(F)C(F)(F)C(F)(F)C(F)(F)C(F)(F)C(F)(F)C(F)(F)C(F)F,,14.2 µM (active) and 10.6 µM (active)
FC(F)(F)C(F)(F)C(F)(F)C(F)(F)C(F)(F)CCI,inactive,
CCCCCCOC(=O)c1ccccc1O,inactive,
C=CC(=O)OCC(F)(F)C(F)(F)C(F)(F)C(F)(F)C(F)(F)C(F)(F)C(F)(F)F,inactive,
FC(F)(F)C(F)(F)C(F)(F)CI,inactive,
